Drawing on PubChem BioAssay (NCATS), this text covers outcome, Potency and activation for twelve molecules.

The structures appear in SMILES notation. Unmarked numbers belong to inactive results. Inconclusive results are not listed. Calls of active or inactive are those of the source. Unless noted, the call rests on the fitted dose curve; in most records, active means well fitted curve in the direction sought with a large enough effect; inconclusive means small, poorly fitted or top-dose-only effect, or another doubt; inactive means no such curve, though single readings can be large; an effect the other way counts as inactive or inconclusive.

For test [1], the target named is Guanine nucleotide-binding protein G(i) subunit alpha-1 (Homo sapiens) (UniProt P63096). Put plainly: qHTS Assay for Inhibitors of RGS12 GoLoco Motif Activity (Green Fluorophore) (AID 879).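 Further: 0% = labeled peptide with Gαi1 and full inhibition = labeled peptide alone without protein; negative values mean loss of peptide binding seen as reduced polarization.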 Put shortly:
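Fluorescence polarization assay: 50 nM Gαi1 with 10 nM FITC-labeled RGS12 GoLoco peptide in 10 mM Tris pH 7.5, 150 mM NaCl, 0.1 mM GDP, 0.05% NP40, 10 min at room temperature with compound.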
(In general: In qHTS, concentration-response curves come from the screen itself.)

The target in test [2] is Cytochrome P450 2C9 (Homo sapiens) (UniProt P11712). Put plainly: qHTS Assay for Inhibitors and Substrates of Cytochrome P450 2C9 (AID 883). Further: nearly all actives have a fitted effect of over 60% in size. Further: potency means the concentration at half of the fitted maximal effect. Put shortly:
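Luminescent read-out of deoxyluciferin hydroxylation, normalized to 57uM sulphaphenazole (AC100). Reaction: 10nM enzyme, 100uM Luciferin-H (equal to KM), 25mM KPO4, 10 min compound preincubation, then 60 min with NADPH regeneration, both at 37C.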

Test [3] addresses Cytochrome P450 3A4 (Homo sapiens) (UniProt P08684). Put plainly: qHTS Assay for Inhibitors and Substrates of Cytochrome P450 3A4 (AID 884). Further: series mostly up to about 57 µM; on the % scale 0 is the no-effect control and ±100 the full control effect; nearly all actives have a fitted effect of over 50% in size. An outline of the steps: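 20 nM human CYP3A4 with 25 uM Luciferin-PPXE (at KM) in 200 mM KPO4, preincubated 10 min with compound; NADPH regeneration started a 60 min RT reaction. Luciferin detected by luminescence, normalized to 57 uM ketoconazole as full inhibition.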

The target of test [4] is Cytochrome P450 2D6 (Homo sapiens) (UniProt P10635). Put plainly: qHTS Assay for Inhibitors and Substrates of Cytochrome P450 2D6 (AID 891).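 Further: luciferin methyl ether substrate demethylated by CYP2D6 with NADPH regeneration; on the % scale 0 is the no-effect control and ±100 the full control effect; nearly all actives have a fitted effect of over 60% in size.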 Put shortly:
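Human CYP2D6 (5 nM) with 30 uM Luciferin-ME EGE (at Km) in 100 mM KPO4, compound preincubated 10 min, then NADPH regeneration system for 60 min at room temperature. Luciferin read by luminescence; normalized to 1.43 uM quinidine.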

In test [5] the target is Cytochrome P450 2C19 (Homo sapiens) (UniProt P33261). Put plainly: qHTS Assay for Inhibitors and Substrates of Cytochrome P450 2C19 (AID 899). Further: on the % scale 0 is the no-effect control and ±100 the full control effect; nearly all actives have a fitted effect of over 60% in size. An outline of the steps:
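Luminescence readout of luciferin formed from 10uM Luciferin-H EGE (KM level) by 5 nM CYP2C19 in 50mM KPO4. 60 min NADPH-driven reaction at 37C after 10 min compound preincubation; data scaled to 57uM ketoconazole inhibition.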

A short description of test [6]: qHTS Assay for Identification of Small Molecule Agonists for Thrombopoietin (TPO) Signaling Pathway (AID 917). Further: on the % scale 0 is the no-effect control and ±100 the full control effect. Put shortly: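 Murine Ba/F3 cells expressing human TPO receptor and GPIIb-promoter luciferase, IL-3-starved overnight, given compound plus TPO at 26 pM (EC50). After 24 h at 37 C, 5% CO2, luminescence read.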
Test [7] deals with Pyruvate kinase (Leishmania mexicana) (UniProt Q27686). Put plainly: qHTS Validation Assay for Inhibitors of Leishmania Mexicana Pyruvate Kinase (AID 945).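 Further: 0% = DMSO only neutral control wells.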 An outline of the steps:
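Compounds are tested as eight-point concentration series. Reactions contain 0.2 nM LmPYK E451W, 0.5 mM PEP, 0.1 mM ADP, 7 mM MgCl2 and 50 mM KCl at pH 7.2, run 1 h at room temperature, then read by PKLight luminescence.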

Test [8] in a line: Cellular Toxicity (caspase-3) Hek293 (AID 664).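 Further: cells exposed to compound for 16 h at 37 °C before readout.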 An outline of the steps: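 HEK293 cells in complete medium treated 16 h at 37 °C, then Caspase-Glo 3/7 luminescence read after 20 min at room temperature. Normalized to DMSO and 100 uM tamoxifen; AC50 from Hill fit of concentration-response.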
The nature of test [9]: Cellular Toxicity (caspase-3) NIH 3T3 (AID 666).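 Further: caspase signal read after 16 h compound exposure; 0% = DMSO basal and 100% = 100 µM tamoxifen stimulation.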 An outline of the steps:
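Mouse NIH 3T3 fibroblasts (1000/well) treated 16 h at 37 C; caspase-3/7 activity measured by Caspase-Glo 3/7 luminescence after 20 min. Normalized to DMSO and 100 uM tamoxifen; AC50 from Hill fits.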

Test [10] in a line: Cellular Toxicity (caspase-3) Renal Proximal Tubule (AID 667).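 Further: cells exposed to compound for 16 hours at 37 °C before detection; 0% = DMSO basal and 100% = 10 µM staurosporine.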 Put shortly: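 Freshly isolated primary rat kidney proximal tubule cells, 1000/well, treated 16 hr at 37 °C, then Caspase-Glo 3/7 luminescence after 1 hr. Normalized to DMSO and 10 uM staurosporine; AC50 from Hill fit.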
Test [11] is described as follows: Cell Viability - LYMP2-001 (AID 921).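 Further: series mostly up to about 92 µM; 0% = DMSO only and full inhibition = tetraoctylammonium bromide control wells; nearly all actives have a fitted effect of over 70% in size.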 An outline of the steps: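 Human lymphoblastoid LYMP2-001 cells, 2500 per well, in complete medium, treated 24 h at 37 C. Viability from cellular ATP by CellTiter-Glo luminescence; AC50 from Hill-equation fits of qHTS concentration-response.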
A short description of test [12]: MultiTox-Fluor Cytotoxicity Assay - LYMP1-001 - Dead Cells (AID 946).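 Further: cells exposed to compound for 16 h.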 Further: potency means the concentration at half of the fitted maximal effect. An outline of the steps: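 AC50 from Hill fit of concentration-response; data normalized to DMSO (basal) and 15 uM tetraoctylammonium bromide (100%). LYMP1-001 lymphoblastoid cells, 2500/well, 16 hr compound at 37 C; dead-cell protease fluorescence, Ex/Em 485/520.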
Test [13] has as its target Cytochrome P450 3A4 (Homo sapiens) (UniProt P08684). Put plainly: qHTS Assay for Activators of Cytochrome P450 3A4 (AID 885). Further: nearly all actives have a fitted effect of over 65% in size. An outline of the steps:
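20nM CYP3A4 + 25uM Luciferin-PPXE (=KM), 200mM KPO4; cpd 10 min RT; NADPH regen, 60 min RT; stop w/ detection buffer, 20 min; luminescence. Normalized to 57 uM ketoconazole.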

Test [14] can be described thus: qHTS Assay for Identification of Small Molecule Antagonists for NFkB Signaling Pathway (AID 895; active means well fitted inhibition curve with a large enough effect in the signal ratio, with a control signal flat, not every such curve was filed as active; the % refers to the signal ratio; further: potency means the concentration at half of the fitted maximal effect). Put shortly:
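Beta-lactamase reporter read-out (460 and 530 nm emission ratio, 405 nm excitation, 2 hrs substrate loading RT) after 5 hr stimulation with 10 pM TNF alpha in compound-treated NFkB-bla ME-180 cells in low-serum medium.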

Test [15] in a line: Confirmation and Secondary Assay for Modulators of Hemoglobin Beta Chain Splicing at IVS2 654 locus (AID 910).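 Further: HeLa cells stably carrying EGFP split by mutant beta-globin IVS2-654 intron; per-well total GFP intensity by laser scanning cytometry after 2-day treatment; % of control where 0% means no effect.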 Put shortly: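 Readout: per-well total peak green fluorescence (488 nm ex, 500–520 nm em) from objects 5–250 µm, reflecting correct splicing of an EGFP-654 reporter. Compounds were applied for 2 days at 37 °C to overnight-plated HeLa EGFP-654 cells; controls were DMSO and 500 nM IVS2-654 PNA.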

A short description of test [16]: Confirmation and Secondary Assay for Modulators of Hemoglobin Beta Chain Splicing at IVS2 705 locus (AID 930).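 Further: HeLa cells stably expressing the EGFP-705 splicing reporter; GFP fluorescence per well restored by corrected splicing of the IVS2-705 intron in EGFP; series mostly up to about 46 µM; % of control where 0% means no effect.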 Put shortly: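 Fluorescence gain (488 nm laser, 500-520 nm PMT) reflects restored correct splicing of a mutant IVS2-705 intron inside EGFP in stably transfected HeLa cells after 2-day compound treatment.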
In test [17] the target is Muscarinic acetylcholine receptor M1 (Rattus norvegicus) (UniProt P08482). Put plainly: qHTS Assay for Antagonists of Acetylcholine Muscarinic M1 Receptor: Measurement of IP-One Response (AID 944). Further: nearly all actives have a fitted effect of over 75% in size. An outline of the steps: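 CHO cells stably expressing rat M1, pretreated 10 min with compound, then stimulated 30 min with carbachol at EC80 (200 nM) in LiCl-containing buffer pH 7.4; IP1 accumulation read by HTRF competition (665/620 nm).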

The nature of test [18]: qHTS Assay for Identification of Small Molecule Agonists for Hypoxia Response Element Signaling Pathway (AID 914; active means well fitted activation curve with a large enough effect in the signal ratio, with a control signal flat, not every such curve was filed as active; the % refers to the signal ratio; further: % of control where 0% means no effect). The following applies: ME-180 (cervical carcinoma) HRE-bla reporter, beta-lactamase ratio, CoCl2, 17 h; stronger effect = higher value. Put shortly: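 A beta-lactamase reporter under hypoxia response element control in ME-180 cells served as the system. Compound titrations plus EC50 CoCl2 ran 17 h at 37 degrees Celsius; AC50 values were fitted from %Activity.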

Cytochrome P450 3A4 (Homo sapiens), sequence (P08684 whole entry, looked up): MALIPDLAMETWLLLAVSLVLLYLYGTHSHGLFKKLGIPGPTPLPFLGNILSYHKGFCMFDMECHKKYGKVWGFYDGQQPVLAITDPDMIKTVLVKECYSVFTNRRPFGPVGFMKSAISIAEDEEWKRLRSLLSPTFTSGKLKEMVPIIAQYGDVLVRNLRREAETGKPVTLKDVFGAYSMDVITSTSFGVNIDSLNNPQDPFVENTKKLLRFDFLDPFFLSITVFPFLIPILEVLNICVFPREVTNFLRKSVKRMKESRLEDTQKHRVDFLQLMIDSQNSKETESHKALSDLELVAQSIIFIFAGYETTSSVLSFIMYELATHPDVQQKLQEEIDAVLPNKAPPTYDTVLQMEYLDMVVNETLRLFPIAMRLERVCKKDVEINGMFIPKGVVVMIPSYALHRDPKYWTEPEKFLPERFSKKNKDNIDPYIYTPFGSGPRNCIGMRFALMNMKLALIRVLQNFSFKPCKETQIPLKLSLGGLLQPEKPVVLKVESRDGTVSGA
Pyruvate kinase (Leishmania mexicana), sequence (Q27686 2-499 E452W): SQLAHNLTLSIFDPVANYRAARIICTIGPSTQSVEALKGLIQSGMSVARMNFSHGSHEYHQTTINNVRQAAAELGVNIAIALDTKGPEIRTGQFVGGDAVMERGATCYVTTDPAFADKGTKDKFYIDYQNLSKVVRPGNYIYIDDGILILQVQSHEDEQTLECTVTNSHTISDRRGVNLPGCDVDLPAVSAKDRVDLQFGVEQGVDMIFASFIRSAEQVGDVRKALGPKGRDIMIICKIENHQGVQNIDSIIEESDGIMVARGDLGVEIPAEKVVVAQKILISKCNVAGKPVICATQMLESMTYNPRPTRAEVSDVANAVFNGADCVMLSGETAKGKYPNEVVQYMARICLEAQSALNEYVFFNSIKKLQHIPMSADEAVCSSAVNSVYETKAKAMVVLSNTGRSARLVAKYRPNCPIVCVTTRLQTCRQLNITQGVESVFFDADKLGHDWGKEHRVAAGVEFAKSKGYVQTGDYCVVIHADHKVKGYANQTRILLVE
Guanine nucleotide-binding protein G(i) subunit alpha-1 (Homo sapiens), sequence (P63096 whole entry, looked up): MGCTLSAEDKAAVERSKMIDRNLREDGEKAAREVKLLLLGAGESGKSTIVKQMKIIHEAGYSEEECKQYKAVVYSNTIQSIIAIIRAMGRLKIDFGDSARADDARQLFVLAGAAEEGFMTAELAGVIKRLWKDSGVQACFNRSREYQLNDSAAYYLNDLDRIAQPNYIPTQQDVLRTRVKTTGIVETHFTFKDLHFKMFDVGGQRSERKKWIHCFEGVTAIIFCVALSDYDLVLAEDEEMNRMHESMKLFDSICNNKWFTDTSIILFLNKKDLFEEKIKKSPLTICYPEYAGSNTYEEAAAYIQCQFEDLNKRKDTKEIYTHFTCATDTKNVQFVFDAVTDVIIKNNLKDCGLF
Cytochrome P450 2D6 (Homo sapiens), sequence (P10635 whole entry, looked up): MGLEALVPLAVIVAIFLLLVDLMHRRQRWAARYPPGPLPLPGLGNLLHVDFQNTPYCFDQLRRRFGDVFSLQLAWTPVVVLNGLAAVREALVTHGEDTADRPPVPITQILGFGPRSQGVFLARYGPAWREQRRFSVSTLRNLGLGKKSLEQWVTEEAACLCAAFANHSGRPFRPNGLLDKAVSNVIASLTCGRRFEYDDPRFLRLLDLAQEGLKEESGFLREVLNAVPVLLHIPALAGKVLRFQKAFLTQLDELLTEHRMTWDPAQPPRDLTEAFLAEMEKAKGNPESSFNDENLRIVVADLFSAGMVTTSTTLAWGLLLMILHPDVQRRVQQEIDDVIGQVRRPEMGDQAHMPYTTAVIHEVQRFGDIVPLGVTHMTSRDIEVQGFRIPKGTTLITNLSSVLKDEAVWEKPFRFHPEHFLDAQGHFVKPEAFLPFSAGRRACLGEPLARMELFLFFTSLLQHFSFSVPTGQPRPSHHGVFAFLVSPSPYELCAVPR
Cytochrome P450 2C9 (Homo sapiens), sequence (P11712 whole entry, looked up): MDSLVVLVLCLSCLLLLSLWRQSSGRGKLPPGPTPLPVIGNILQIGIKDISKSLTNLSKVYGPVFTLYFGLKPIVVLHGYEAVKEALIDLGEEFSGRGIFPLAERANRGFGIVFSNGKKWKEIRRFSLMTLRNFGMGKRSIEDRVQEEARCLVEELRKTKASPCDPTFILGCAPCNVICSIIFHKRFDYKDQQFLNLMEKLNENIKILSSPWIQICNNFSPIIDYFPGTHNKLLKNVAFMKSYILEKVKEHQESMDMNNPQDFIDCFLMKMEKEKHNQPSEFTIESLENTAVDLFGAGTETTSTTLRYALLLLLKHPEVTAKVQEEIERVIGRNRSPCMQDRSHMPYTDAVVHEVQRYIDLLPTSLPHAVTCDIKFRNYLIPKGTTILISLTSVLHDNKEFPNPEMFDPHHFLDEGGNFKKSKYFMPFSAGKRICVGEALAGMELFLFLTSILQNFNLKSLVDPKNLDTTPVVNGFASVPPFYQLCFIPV
Cytochrome P450 2C19 (Homo sapiens), sequence (P33261 whole entry, looked up): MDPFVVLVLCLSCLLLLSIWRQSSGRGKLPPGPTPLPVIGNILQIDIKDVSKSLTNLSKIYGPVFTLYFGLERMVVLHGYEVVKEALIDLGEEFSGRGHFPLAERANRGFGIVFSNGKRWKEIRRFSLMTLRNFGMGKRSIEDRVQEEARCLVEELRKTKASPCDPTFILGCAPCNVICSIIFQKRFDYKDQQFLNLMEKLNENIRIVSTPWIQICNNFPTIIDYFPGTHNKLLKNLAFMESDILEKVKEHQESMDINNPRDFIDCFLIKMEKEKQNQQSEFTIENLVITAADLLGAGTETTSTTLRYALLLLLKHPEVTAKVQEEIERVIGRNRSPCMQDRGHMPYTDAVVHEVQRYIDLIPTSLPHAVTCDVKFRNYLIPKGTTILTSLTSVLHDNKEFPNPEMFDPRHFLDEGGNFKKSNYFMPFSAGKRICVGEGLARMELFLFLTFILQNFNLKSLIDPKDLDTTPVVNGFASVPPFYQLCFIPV
Muscarinic acetylcholine receptor M1 (Rattus norvegicus), sequence (P08482 whole entry, looked up): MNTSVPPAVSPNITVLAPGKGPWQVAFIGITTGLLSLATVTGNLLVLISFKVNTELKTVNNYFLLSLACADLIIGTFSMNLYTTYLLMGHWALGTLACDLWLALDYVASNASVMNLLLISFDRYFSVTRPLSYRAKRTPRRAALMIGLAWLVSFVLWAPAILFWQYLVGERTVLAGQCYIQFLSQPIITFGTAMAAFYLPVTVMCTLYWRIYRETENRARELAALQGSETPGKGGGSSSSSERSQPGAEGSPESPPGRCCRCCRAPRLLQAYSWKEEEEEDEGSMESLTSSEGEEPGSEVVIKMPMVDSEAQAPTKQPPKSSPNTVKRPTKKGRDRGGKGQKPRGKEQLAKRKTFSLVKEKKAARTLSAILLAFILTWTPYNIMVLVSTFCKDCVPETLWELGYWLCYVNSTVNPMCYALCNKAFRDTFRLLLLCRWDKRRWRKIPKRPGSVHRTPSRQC

For the molecule `NCC1(CC(=O)O)CCCCC1`, the result in [1], in [6] and in [7] was inactive. In addition, the Potency entry in test [2], in [3], in [4] and in test [5] was “inactive” in each case.
For `OCCOc1ccccc1`, the outcome in test [8], in [9] and in test [10] was inactive. Also, the Potency result in [3], in test [11] and in [12] was “inactive” in each case.
As for `N#CC(C#N)=Cc1ccc(O)c(O)c1`, the molecule was called inactive in [1] and in test [7]. Also, the Potency in [2] was 7.94 µM (active). Further, the Potency entry in test [4] and in [5] was “inactive” each time.
As for `NCC(CC(=O)O)c1ccc(Cl)cc1` (configuration not stated), the molecule was called inactive in test [1], in [13], in test [15], in [6], in [16] and in test [7]. For the same molecule, the Potency in test [14] is 5.62 µM (active).
For `NCC(O)c1ccc(O)cc1` (configuration not stated), the molecule was classed as inactive in test [8], in test [9], in test [10], in [15] and in [16]. Moreover, the Potency entry in test [3], in test [11] and in test [12] was “inactive” throughout.
For the molecule `N[C@@H]1C[C@H]1c1ccccc1`, the result in test [1], in test [6] and in test [7] was inactive. Moreover, the Potency entry in [14] and in [17] was “inactive” throughout.
`CCCC(C)(COC(N)=O)COC(=O)NC(C)C` (configuration not stated): the result in [8], in test [9], in test [10], in test [1], in test [13] and in [15] was inactive. In addition, the call in test [6], in test [16] and in [7] was inactive. Moreover, in [18], the activation was -37.8%. Further, the Potency result in test [11], in [17] and in test [12] was “inactive” each time.
Regarding `C[C@]12C/C(=C/O)C(=O)C[C@@H]1CC[C@@H]1[C@@H]2CC[C@@]2(C)[C@H]1CC[C@]2(C)O`, the result in test [9] was inactive. In addition, the Potency in [12] is 50.1 µM (active).
As for `CC(C)=CCOc1c2occc2cc2ccc(=O)oc12`, the call in test [15] and in test [16] was inactive.
Take `O=P1(NCCCl)OCCCN1CCCl` (configuration not stated): the activation in test [18] is -2.35%.
Turning to `CCC1(C2=NCCN2)Cc2ccccc2O1` (configuration not stated), the Potency entry in test [3] was “inactive”. Also, the call in test [15] and in test [16] was inactive.
In the case of `NCCc1cc(O)c(O)cc1O`, the Potency result in [3] is “inactive”. The molecule was called inactive in test [15] and in test [16].
